Among the data in PubChem BioAssay (EPA / NIEHS) are outcome and AC50 values, retold here.

As usually defined, the AC50 is the concentration giving half of the maximal activity seen.

Several values for one entry are separate records, joined by “and”; a condition that tells them apart may be missing. Equal entries are not always repeated. Some compounds were tested as several samples or in several runs, with calls that do not always agree. Activity calls are given as the source filed them. The calls were made as follows: active = hit-call score of the fitted dose curve at least 0.9, where 1 is the maximum; inactive = score below 0.9.

Holding throughout (conditions): mRNA level, 48 h; actives raise or lower the signal
Read-out in assay [1]: Cytochrome P450 (CYP2B6), CYP2B6 (gene 1555)
Description: LTEA_HepaRG_CYP2B6: Life Technologies and Expression Analysis (LTEA) Assay for Cytochrome P450 (CYP2B6) using HepaRG (AID 2283481). A digest of the protocol: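 Read-out is CYP2B6 mRNA by TaqMan qRT-PCR, normalized to three housekeeping genes and fitted bidirectionally against 0.5% DMSO baseline. Human HepaRG cells received test chemicals for 48 h, top concentration 100 uM, half-log dilutions.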

Read-out in assay [2]: Cytochrome P450 2C19 (Homo sapiens) (UniProt P33261)
Description: LTEA_HepaRG_CYP2C19: Life Technologies and Expression Analysis (LTEA) Assay for CYP2C19 using HepaRG (AID 2283482). The gist of the method: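 HepaRG, 48 h chemical exposure, 8-pt half-log series from 100 uM in 0.5% DMSO, duplicates. Readout: CYP2C19 mRNA by TaqMan qRT-PCR, housekeeping-normalized. Bidirectional fit vs DMSO baseline; phenobarbital 1mM as induction control.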

Read-out in assay [3]: CYP2C8 (gene 1558)
Kind of assay: LTEA_HepaRG_CYP2C8: Life Technologies and Expression Analysis (LTEA) Assay for CYP2C8 using HepaRG (AID 2283483). The gist of the method: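 HepaRG (human liver line), 48 h chemical exposure, 8-pt half-log series from 100 uM, 0.5% DMSO vehicle. Readout: CYP2C8 transcript by qRT-PCR, housekeeping-normalized. Bidirectional fit vs DMSO baseline.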

Read-out in assay [4]: CYP2C9 (gene 1559)
Kind of assay: LTEA_HepaRG_CYP2C9: Life Technologies and Expression Analysis (LTEA) Assay for CYP2C9 using HepaRG (AID 2283484). The gist of the method:
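HepaRG, 48 h dosing, 8-pt half-log series, top 100 uM, 0.5% DMSO vehicle. Read-out: CYP2C9 transcript by TaqMan qRT-PCR, housekeeping-normalized (ACTB/GAPDH/POLR2A). Gain or loss fitted vs DMSO baseline.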

Read-out in assay [5]: CYP2E1 (gene 1571)
Description: LTEA_HepaRG_CYP2E1: Life Technologies and Expression Analysis (LTEA) Assay for CYP2E1 using HepaRG (AID 2283485). A digest of the protocol:
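CYP2E1 transcript was measured by TaqMan qRT-PCR in human HepaRG cultures after 48 h chemical exposure (top 100 uM, half-log steps, 0.5% DMSO vehicle). Housekeeping-gene normalization; gain or loss fitted relative to DMSO baseline.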

Read-out in assay [6]: CYP4A11 (gene 1579)
Description: LTEA_HepaRG_CYP4A11: Life Technologies and Expression Analysis (LTEA) Assay for CYP4A11 using HepaRG (AID 2283486). The gist of the method:
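CYP4A11 transcript levels were quantified by TaqMan qRT-PCR after HepaRG human liver cells were treated for 48 hours with test chemicals (top 100 uM, half-log dilutions, 0.5% DMSO). Gain or loss of signal was fitted relative to DMSO.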

Read-out in assay [7]: Cytochrome P450 3A4 (Homo sapiens) (UniProt P08684)
Kind of assay: LTEA_HepaRG_CYP3A4: Life Technologies and Expression Analysis (LTEA) Assay for CYP3A4 using HepaRG (AID 2283487). A digest of the protocol:
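HepaRG, 48 h exposure, 8-pt CRC from 100 uM (half-log), 0.5% DMSO, duplicates; serum-free induction medium. Readout: CYP3A4 mRNA, qRT-PCR, ACTB/GAPDH/POLR2A normalization. Bidirectional fit vs DMSO.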

Read-out in assay [8]: DNA damage-inducible transcript 3 (DDIT3), DDIT3 (gene 1649)
Description: LTEA_HepaRG_DDIT3: Life Technologies and Expression Analysis (LTEA) Assay for DNA damage-inducible transcript 3 (DDIT3) using HepaRG (AID 2283488). The procedure:
LTEA_HepaRG is a cell based, multiplexed-readout assay that uses HepaRG, a human liver cell line, with measurements taken at 48 hours after chemical dosing on a 96-well plate.LTEA_HepaRG_DDIT3 is one of 102 assay component(s) measured in the LTEA HepaRG cell culture assay. It is a marker of Oxidative Stress.Data from the assay component LTEA_HepaRG_DDIT3 was analyzed into 1 endpoint. This assay endpoint, LTEA_HepaRG_DDIT3, was analyzed with bidirectional fitting relative to DMSO as the negative control and baseline of activity. Using a type of inducible reporter, measures of mRNA induction for gain or loss-of-signal activity can be used to understand regulation of transcription factor activity. To generalize the intended target to other relatable targets, this assay endpoint is annotated to the dna binding intended target family, where the subfamily is basic leucine zipper.
A total of 1060 chemcials from the ToxCast library were tested in eight-point concentration-response experiments. Cell culture and cytotoxicity assays were conducted at Thermo Fisher Scientific's Custom Services facility (Madison, WI). A single lot of human HepaRG cells (Thermo Fisher Scientific, Frederick, MD) was used for the cell culture experiments. 96-well format collagen type I coated plates of human HepaRG cells were prepared using established methods. Briefly, cryopreserved HepaRG cells were thawed, plated at a density of approximately 100,000 cells/well in HepaRG Thaw, Plate, and General Purpose media (HPRG770, Thermo Fisher Scientific), and incubated for 48 hours. 0.5% DMSO was selected as vehicle control to balance the requisite need of DMSO in HepaRG cultures to maintain differentiation (for example, baseline metabolism, proportions of hepatocytes vs. cholangiocytes), while enabling further hepatic receptor pathway activation (for example, PXR and CAR) in response to chemical exposure. 48 hours after plating, the culture medium was replaced with HepaRG Serum-Free Incudtion Media. Cells were exposed to each test chemical in duplicate and maintained in CO2 incubators for another 48 hours. Chemical plates were thawed to room temperature and 200x concentrations of treatment groups were prepared. 8-point conentration-reponse curves were made with the highest exposure at 100 uM, followed by half-log dilutions, all in 0.5% DMSO. Each test plate contained variouse controls, induction positive controls (1mM phenobarbital), cytotoxicity positive controls ([…] aflatoxin B1), vehicle controls (0.5% DMSO), and total lysis controls (0.5% DMSO). Cell morphology images were taken using an Essen IncuCyte FLR automated microscope, with six 96-well plates imaged in about 24 minutes. Images were captured and exported and JPEG files. Spent culture media was transfered to black-well plates for the LDH assay, and remaining media was sorted at -80 C for later use. Cells were treated with RLT buffer and frozen until shipped for gene expression analysis. Total RNA was isolated from the cell suspension in 75 uL of Buffer RLT (Qiagen, Germantown, MD 20874) by Quintiles/Expression Analysis (Durham, NC) using a custom isolation procedure. Total RNA from each plate well was transferred to a preamplification plate. Fluidigm's 96.96 Dynamic ArrayTM (Fluidigm, Amsterdam, the Netherlands) technology was used for gene expression analyses by quantitative reverse transcription polymerase chain reaction (qRT-PCR, performed by Quintiles/Expression Analysis, Durham, NC)89. Standard TaqManTM Assays (Applied Biosystems/ThermoFisher Scientific, Foster City, CA) were used to assess the expression of 93 genes selected based on their selectivity and sensitivity to important hepatic receptors known to be modulated by environmental chemicals; importance in human hepatocyte functionality; and hepatotoxicity. […]

Read-out in assay [9]: Pro-epidermal growth factor (Homo sapiens) (UniProt P01133)
Description: LTEA_HepaRG_EGF: Life Technologies and Expression Analysis (LTEA) Assay for Epidermal growth factor (EGF) using HepaRG (AID 2283489). The gist of the method:
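qRT-PCR readout of EGF transcript after 48 h chemical exposure of HepaRG cells; eight concentrations from 100 uM down in half-log steps, duplicate wells, 0.5% DMSO vehicle. Bidirectional curve fitting against DMSO baseline.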

Read-out in assay [10]: Early growth response protein 1 (EGR1) transcription factor, EGR1 (gene 1958)
Kind of assay: LTEA_HepaRG_EGR1: Life Technologies and Expression Analysis (LTEA) Assay for Early growth response protein 1 (EGR1) transcription factor using HepaRG (AID 2283490). A digest of the protocol: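 HepaRG, 48 h exposure, 8-pt half-log series from 100 uM, 0.5% DMSO vehicle; EGR1 transcript by TaqMan qRT-PCR (Fluidigm array), housekeeping-normalized; bidirectional fit relative to DMSO baseline.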

Chain of Cytochrome P450 2C19 (Homo sapiens) (P33261 whole entry, looked up): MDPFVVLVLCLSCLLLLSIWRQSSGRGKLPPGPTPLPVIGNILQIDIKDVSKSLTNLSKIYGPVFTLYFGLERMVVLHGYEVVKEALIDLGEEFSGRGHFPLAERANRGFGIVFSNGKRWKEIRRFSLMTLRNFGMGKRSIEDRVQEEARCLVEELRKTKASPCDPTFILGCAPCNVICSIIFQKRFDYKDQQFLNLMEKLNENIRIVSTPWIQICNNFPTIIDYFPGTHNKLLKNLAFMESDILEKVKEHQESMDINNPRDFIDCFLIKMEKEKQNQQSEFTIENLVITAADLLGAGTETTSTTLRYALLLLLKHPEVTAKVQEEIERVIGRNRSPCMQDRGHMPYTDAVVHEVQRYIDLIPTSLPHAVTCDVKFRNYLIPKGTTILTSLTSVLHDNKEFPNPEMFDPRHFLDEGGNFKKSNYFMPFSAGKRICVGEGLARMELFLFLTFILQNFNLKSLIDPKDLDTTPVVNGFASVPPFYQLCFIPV
Chain of Cytochrome P450 3A4 (Homo sapiens) (P08684 whole entry, looked up): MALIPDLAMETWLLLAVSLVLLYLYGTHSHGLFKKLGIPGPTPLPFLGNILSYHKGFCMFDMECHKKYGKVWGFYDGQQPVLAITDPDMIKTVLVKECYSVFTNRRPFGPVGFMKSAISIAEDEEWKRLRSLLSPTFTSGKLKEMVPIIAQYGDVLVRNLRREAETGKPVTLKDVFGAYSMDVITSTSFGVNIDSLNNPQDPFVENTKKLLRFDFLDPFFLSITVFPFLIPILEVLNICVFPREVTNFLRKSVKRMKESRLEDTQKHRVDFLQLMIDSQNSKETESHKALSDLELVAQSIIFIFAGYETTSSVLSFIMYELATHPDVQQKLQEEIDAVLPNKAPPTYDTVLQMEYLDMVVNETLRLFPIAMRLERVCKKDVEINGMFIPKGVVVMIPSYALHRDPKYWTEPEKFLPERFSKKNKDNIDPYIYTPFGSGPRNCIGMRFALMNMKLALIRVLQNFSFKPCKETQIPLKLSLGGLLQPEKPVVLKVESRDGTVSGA

With `COC(=O)c1ccc(C(=O)OC)cc1`, the outcome in [1], in [2], in assay [3], in assay [4], in assay [5] and in [6] was inactive. In addition, the outcome in assay [7], in assay [8], in assay [9] and in assay [10] was inactive.
As to `CC/C(=C(\c1ccccc1)c1ccc(OCCN(C)C)cc1)c1ccccc1`, the molecule was called inactive in [1], in assay [2], in assay [3], in assay [7], in [9] and in assay [10]. Besides, the AC50 was 17 µM (active) and 23.7 µM (active) in assay [5]; 19.7 µM (active) and 22.4 µM (active) in assay [6]; 64.7 µM (active) and 72.2 µM (active) in assay [8]; 73.6 µM (active) in [10].
For the molecule `O=C(c1ccc(OCCN2CCCCC2)cc1)c1c(-c2ccc(O)cc2)sc2cc(O)ccc12`, the AC50 in assay [1] was 80.5 µM (active); in assay [4], 50 µM (active); in [5] it was 69.1 µM (active); in [8], 83.3 µM (active); in [10], 90.9 µM (active). Moreover, the outcome in assay [3], in assay [6] and in [9] was inactive.
Turning to `C#C[C@]1(O)CC[C@H]2[C@@H]3CCc4cc(O)ccc4[C@H]3CC[C@@]21C`, the AC50 in assay [1] is 4.05 µM (active); in assay [2] it was 50 µM (active); in assay [3], 50 µM (active). Besides, the call in assay [4], in assay [5], in assay [6], in [7], in assay [8] and in [9] was inactive. Further, the result in assay [10] was inactive.
On to `C[C@]12CC[C@@H]3c4ccc(O)cc4CC[C@H]3[C@@H]1CC[C@@H]2O`, for which the AC50 in [1] is 1.73 µM (active); in [2], 5.7 µM (active); in assay [3], 4.16 µM (active); in assay [5], 50 µM (active); in assay [6], 76.9 µM (active); in [7], 4.95 µM (active). In addition, the outcome in assay [4], in [8], in assay [9] and in assay [10] was inactive.
In the case of `CCCCOCCOCCO`, the result in [1], in assay [2], in [3], in assay [4], in [5] and in assay [6] was inactive. Besides, the molecule was called inactive in [7], in assay [8], in assay [9] and in assay [10].
Turning to `C=C(C)C(N)=O`, the molecule was classed as inactive in assay [1], in [2], in [3], in assay [4], in assay [5] and in [6]. Besides, the result in [7], in assay [8], in [9] and in assay [10] was inactive.
